# PubChem BioAssay (EPA / NIEHS)
# Several values for one entry are separate records, joined by “and”; a condition that tells them apart may be missing. Identical values can stand only once. Where a structure was tested more than once in an assay, its records may differ in their call. Activity calls are given as the source filed them. How the source made its calls: active means hit-call score of the fitted dose curve at least 0.9, where 1 is the maximum; inactive means score below 0.9.
# What was measured:
# [1] = APR_HepG2_CellLoss_72hr: Apredica 72-hour HepG2 Assay for Cell Loss (AID 2282915); details: high-content imaging
# How it was run: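 HepG2 cells exposed 72 h to compound at 0.39–200 uM (10 concentrations, duplicate) in 0.5% DMSO. Fixed with 3.7% formaldehyde and Hoechst 33342-stained. Imaged at 20x; nuclear count gives cell number, fitted bidirectionally versus DMSO.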
# [2] = APR_HepG2_P-H2AX_72hr: Apredica 72-hour HepG2 Assay for H2AX Phosphorylation (AID 2282916); details: imaging, actives raise or lower the signal;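 further: phospho-histone H2A.x immunostain intensity per cell marking DNA damage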
# How it was run: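 HepG2 cells treated 72 h at 0.39–200 uM, 0.5% DMSO final, duplicates. Formaldehyde-fixed, Triton-permeabilised, immunostained for phospho-H2A.x with Hoechst; fluorescence imaged at 20x, bidirectional fit versus DMSO.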
# [3] = APR_HepG2_MitoMembPot_72hr: Apredica 72-hour HepG2 Assay for Mitochondrial Membrane Potential (AID 2282917); details: imaging, actives raise or lower the signal
# How it was run: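 HepG2 cells dosed 72 hr with compound at 0.39–200 uM in duplicate, 0.5% v/v DMSO final. Mitochondria stained with 250 nM MitoTracker Red CMXRos for 30 min before formaldehyde fixation, imaged by high-content fluorescence; bidirectional fit versus DMSO.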
# [4] = APR_HepG2_MitoticArrest_72hr: Apredica 72-hour HepG2 Assay for Mitotic Arrest (AID 2282918); details: high-content imaging, actives raise or lower the signal
# How it was run: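 Mitotic arrest in HepG2 is scored from phospho-histone H3 staining after 72 hr dosing across 0.39–200 uM, with DMSO at 0.5% v/v. Nuclei are identified by Hoechst 33342 and fluorescence intensity is quantified per cell.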
# [5] = APR_HepG2_MicrotubuleCSK_72hr: Apredica 72-hour HepG2 Assay for Microtubule CSK Stabilty (AID 2282919); details: HepG2 microtubule cytoskeleton, high-content imaging, actives raise or lower the signal
# How it was run: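 HepG2 cells were exposed 72 hr to compound at 0.39–200 uM in duplicate (0.5% DMSO final), then fixed and permeabilized. Alpha-tubulin immunofluorescence was imaged by high-content microscopy, with bidirectional fitting against DMSO and taxol as positive control.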
# [6] = APR_HepG2_P-H2AX_24hr: Apredica 24-hour HepG2 Assay for H2AX Phosphorylation (AID 2282920); details: high-content imaging, actives raise or lower the signal
# How it was run: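 Signal comes from a FITC-labeled secondary detecting phospho-histone H2A.x in fixed HepG2 cells, quantified by automated imaging at 20x. Dosing ran 24 hr across 0.39–200 uM with 0.5% v/v DMSO.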
# [7] = APR_HepG2_StressKinase_72hr: Apredica 72-hour HepG2 Assay for Stress Kinase (AID 2282921); details: HepG2 stress kinase (phospho-c-Jun) imaging, actives raise or lower the signal
# How it was run: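 HepG2 cells treated 72 hr with 0.39–200 uM compound, 0.5% v/v DMSO, duplicate wells. After formaldehyde fixation and Triton permeabilization, stained with anti-phospho-c-Jun (1:500) and Cy3 secondary, imaged at 20x. Fitted in both directions against DMSO.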
# [8] = APR_HepG2_StressKinase_24hr: Apredica 24-hour HepG2 Assay for Stress Kinase (AID 2282922); details: HepG2 stress kinase (phospho-c-Jun) imaging, actives raise or lower the signal
# How it was run: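 HepG2 cells exposed 24 h to 0.39–200 uM compound in duplicate (0.5% v/v DMSO final). Cells fixed in 3.7% formaldehyde, permeabilized and immunostained for phospho-c-Jun; read by high-content fluorescence imaging, fitted bidirectionally against DMSO.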
# [9] = APR_HepG2_p53Act_72hr: Apredica 72-hour HepG2 Assay for p53 Activation (AID 2282923); details: high-content imaging, actives raise or lower the signal;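 further: average cellular p53 protein immunofluorescence intensity in HepG2 cells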
# How it was run: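 HepG2 cells exposed 72 h to 0.39–200 uM in 0.5% DMSO, duplicates. Fixed, permeabilized cells immunostained for p53 (Cy5) with Hoechst; imaged at 20x, fluorescence analyzed bidirectionally against DMSO.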
# [10] = APR_HepG2_NuclearSize_72hr: Apredica 72-hour HepG2 Assay for Nuclear Size (AID 2282925); details: high-content imaging, actives raise or lower the signal
# How it was run: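 HepG2 cells dosed 72 h at 0.39–200 uM (10 concentrations, duplicate) in 0.5% v/v DMSO final. Fixed, Hoechst 33342-stained nuclei imaged; nuclear diameter measured by automated image analysis. Bidirectional fit versus DMSO.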
# [11] = ATG_CRE_CIS: Attagene CIS-FACTORIAL HepG2 Assay for human cAMP Responsive Element (CRE) binding protein 3 (AID 2282926); details: HepG2 CRE cis-reporter, Attagene multiplexed mRNA; actives raise or lower the signal
# How it was run: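 We dosed HepG2 cells bearing multiple cis-promoter reporter units for 24 h and measured reporter mRNA by RT-PCR with capillary electrophoresis detection. Bidirectional concentration-response fitting used DMSO as negative control.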
# [12] = biological target: CCAAT/enhancer-binding protein beta (Homo sapiens) (UniProt P17676); assay: ATG_C_EBP_CIS: Attagene CIS-FACTORIAL HepG2 Assay for human CCAAT/Enhancer Binding Protein (C/EBP) beta (AID 2282927); details: HepG2 Attagene cis-factorial transcription factor reporter; actives raise or lower the signal
# How it was run: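 HepG2 transiently transfected with multiplexed reporter units under cis-regulatory promoters reporting endogenous C/EBPb activity. After 24 h exposure, reporter mRNA assayed by RT-PCR, fluorescent labelling, HpaI digestion and capillary electrophoresis; bidirectional fitting versus DMSO.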
# [13] = ATG_CMV_CIS: Attagene CIS-FACTORIAL HepG2 Assay for human CMV (Internal Marker) (AID 2282928); details: HepG2 CMV promoter reporter, transcription factor profiling; actives raise or lower the signal;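 further: endpoint acts as a background internal control marker rather than a target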
# How it was run: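 HepG2 cells transiently transfected with multiple cis-regulated reporter units; 24 h compound exposure. Reporter mRNA quantified by RT-PCR, 6-FAM primer-extension labeling, HpaI digestion and capillary electrophoresis; bidirectional fitting against DMSO baseline.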
# [14] = ATG_DR4_LXR_CIS: Attagene CIS-FACTORIAL HepG2 Assay for human Liver X Receptor (LXR), DR4 submotif (AID 2282929); details: HepG2 Attagene DR4 cis-reporter, mRNA transcription; actives raise or lower the signal
# How it was run: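 The endpoint is DR4-element-driven reporter transcripts after 24 h chemical exposure of transfected HepG2 cells. These were measured via RT-PCR and capillary electrophoresis, and gain or loss of signal was fitted relative to DMSO controls.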
# [15] = biological target: Aryl hydrocarbon receptor (Homo sapiens) (UniProt P35869); assay: ATG_Ahr_CIS: Attagene CIS-FACTORIAL HepG2 Assay for human Aryl Hydrocarbon Receptor (Ahr) (AID 2282930); details: HepG2 AhR cis-factorial reporter transcription; actives raise or lower the signal
# How it was run: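 HepG2 cells transiently transfected with cis-element-driven multiplexed reporter units; endogenous AhR activity read as reporter mRNA 24 h after dosing, via RT-PCR, 6-FAM labelling, HpaI digestion and capillary electrophoresis. Bidirectional fit relative to DMSO.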
# [16] = ATG_AP_1_CIS: Attagene CIS-FACTORIAL HepG2 Assay for human Activator Protein 1 (AP-1) (AID 2282931); details: HepG2 Attagene cis-factorial AP-1 reporter mRNA; actives raise or lower the signal
# How it was run: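 Readout is reporter transcript level from endogenous transcription factor activity, quantified by RT-PCR with fluorescent primer extension and capillary electrophoresis. Transiently transfected HepG2 cells, 24 h exposure. Curves fitted both directions versus DMSO.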
# [17] = ATG_AP_2_CIS: Attagene CIS-FACTORIAL HepG2 Assay for human Activator Protein 2 (AP-2) (AID 2282932); details: HepG2 AP-2 cis-reporter, Attagene transcription factor profiling; actives raise or lower the signal
# How it was run: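 HepG2 cells transiently transfected with cis-element reporter units and exposed for 24 h. Reporter mRNA measured by RT-PCR, FAM labelling, HpaI digestion and capillary electrophoresis. Changes in either direction fitted relative to DMSO.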
# [18] = ATG_BRE_CIS: Attagene CIS-FACTORIAL HepG2 Assay for human Bone Morphogenetic Protein (BMP) Response Element (BRE) (AID 2282933); details: HepG2 BMP response element reporter, Attagene transcription factor profiling; actives raise or lower the signal
# How it was run: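 Gain- or loss-of-signal was derived by bidirectional fitting against DMSO controls. The signal came from reporter mRNA, measured by RT-PCR and capillary electrophoresis, in HepG2 cells transiently carrying multiple reporter units and dosed for 24 h.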
# [19] = biological target: Retinoic acid receptor alpha (Homo sapiens) (UniProt P10276); assay: ATG_DR5_RAR_CIS: Attagene CIS-FACTORIAL HepG2 Assay for human Retinoic Acid Receptor Alpha (RARE), DR5 submotif (AID 2282934); details: HepG2 Attagene cis-factorial RARE DR5 reporter, mRNA; actives raise or lower the signal;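 on AC50: reporter responds to endogenous RAR alpha beta and gamma in HepG2 not RARA alone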
# How it was run: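 HepG2 cells transiently transfected with multiplexed reporter units; DR5 cis-element drives reporter through endogenous transcription factors. After 24 h dosing, reporter mRNA quantified by RT-PCR, fluorescent labeling, HpaI digestion and capillary electrophoresis; bidirectional fitting versus DMSO.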
# [20] = APR_HepG2_MitoMass_72hr: Apredica 72-hour HepG2 Assay for Mitochondrial Mass (AID 2282924); details: high-content imaging, actives raise or lower the signal;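 further: MitoTracker Red CMXRos stain intensity per cell imaged as mitochondrial mass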
# How it was run: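 HepG2 cells dosed 72 hr at 0.39–200 uM (0.5% DMSO), in duplicate. MitoTracker Red CMXRos 250 nM loaded 30 min before formaldehyde fixation; high-content fluorescence imaging, bidirectional fit versus DMSO.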
# Retinoic acid receptor alpha (Homo sapiens), sequence (P10276 whole entry, looked up): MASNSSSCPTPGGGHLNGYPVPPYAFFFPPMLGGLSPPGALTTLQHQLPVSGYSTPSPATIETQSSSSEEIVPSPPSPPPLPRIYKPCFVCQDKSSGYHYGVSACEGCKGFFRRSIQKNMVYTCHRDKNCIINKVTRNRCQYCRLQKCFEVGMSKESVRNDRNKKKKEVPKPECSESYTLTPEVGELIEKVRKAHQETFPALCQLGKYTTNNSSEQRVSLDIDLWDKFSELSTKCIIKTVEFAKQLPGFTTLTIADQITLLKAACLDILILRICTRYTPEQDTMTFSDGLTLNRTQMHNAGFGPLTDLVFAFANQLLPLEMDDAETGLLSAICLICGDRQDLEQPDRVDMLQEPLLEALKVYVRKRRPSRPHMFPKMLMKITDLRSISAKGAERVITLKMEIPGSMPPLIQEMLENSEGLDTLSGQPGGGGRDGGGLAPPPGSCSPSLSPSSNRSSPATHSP
# CCAAT/enhancer-binding protein beta (Homo sapiens), sequence (P17676 whole entry, looked up): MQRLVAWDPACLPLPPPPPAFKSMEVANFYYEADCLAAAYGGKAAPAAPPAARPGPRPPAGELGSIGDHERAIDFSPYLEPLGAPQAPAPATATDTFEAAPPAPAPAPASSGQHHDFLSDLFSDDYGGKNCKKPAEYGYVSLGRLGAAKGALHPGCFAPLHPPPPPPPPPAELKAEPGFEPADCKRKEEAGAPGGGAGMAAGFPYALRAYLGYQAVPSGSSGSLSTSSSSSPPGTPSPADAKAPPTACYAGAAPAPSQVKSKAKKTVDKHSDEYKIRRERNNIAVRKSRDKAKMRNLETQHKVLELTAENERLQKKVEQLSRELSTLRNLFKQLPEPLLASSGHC
# Aryl hydrocarbon receptor (Homo sapiens), sequence (P35869 whole entry, looked up): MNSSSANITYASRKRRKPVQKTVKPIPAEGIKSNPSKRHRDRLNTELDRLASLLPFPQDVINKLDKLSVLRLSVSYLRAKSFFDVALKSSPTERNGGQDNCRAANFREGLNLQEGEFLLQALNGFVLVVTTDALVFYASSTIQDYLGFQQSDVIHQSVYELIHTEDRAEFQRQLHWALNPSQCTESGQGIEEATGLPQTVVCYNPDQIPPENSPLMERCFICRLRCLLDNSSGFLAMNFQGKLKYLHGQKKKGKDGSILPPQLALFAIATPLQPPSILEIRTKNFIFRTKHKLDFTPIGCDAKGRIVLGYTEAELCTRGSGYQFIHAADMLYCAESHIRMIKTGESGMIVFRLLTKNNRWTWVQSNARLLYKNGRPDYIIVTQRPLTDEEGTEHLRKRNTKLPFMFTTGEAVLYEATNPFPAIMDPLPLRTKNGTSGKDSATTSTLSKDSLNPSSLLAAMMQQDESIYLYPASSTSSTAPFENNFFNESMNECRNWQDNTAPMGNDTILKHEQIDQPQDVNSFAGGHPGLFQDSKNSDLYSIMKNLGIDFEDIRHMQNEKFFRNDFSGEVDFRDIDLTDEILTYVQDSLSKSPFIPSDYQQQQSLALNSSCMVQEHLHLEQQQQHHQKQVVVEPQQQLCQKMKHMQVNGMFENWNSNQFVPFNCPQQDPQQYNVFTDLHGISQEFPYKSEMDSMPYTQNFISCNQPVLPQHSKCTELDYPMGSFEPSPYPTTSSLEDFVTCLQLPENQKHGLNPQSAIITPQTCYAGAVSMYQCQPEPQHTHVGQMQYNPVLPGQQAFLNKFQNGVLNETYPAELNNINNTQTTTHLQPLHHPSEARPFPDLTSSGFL
smiles,measurement,setting,value
CCC(C)(C)C1CCC(O)CC1 (configuration not stated),AC50,[1],122 µM (active)
same,AC50,[2],112 µM (active)
same,outcome,[3],inactive
same,AC50,[4],102 µM (active)
same,outcome,[5],inactive
same,AC50,[6],114 µM (active)
same,outcome,[7],inactive
same,outcome,[8],inactive
same,AC50,[9],105 µM (active)
same,outcome,[10],inactive
same,outcome,[11],inactive
same,outcome,[12],inactive
same,outcome,[13],inactive
same,AC50,[14],172 µM (active)
same,outcome,[14],inactive
same,AC50,[15],48.2 µM (active)
same,outcome,[15],inactive
same,outcome,[16],inactive
same,outcome,[17],inactive
same,outcome,[18],inactive
same,outcome,[19],inactive
O=C(/C=C/c1ccc(O)cc1)CC(=O)/C=C/c1ccc(O)cc1,outcome,[1],inactive
same,AC50,[2],32.1 µM (active)
same,outcome,[3],inactive
same,outcome,[4],inactive
same,outcome,[5],inactive
same,outcome,[6],inactive
same,AC50,[7],27.1 µM (active)
same,AC50,[8],100 µM (active)
same,outcome,[9],inactive
same,AC50,[20],46.3 µM (active)
same,outcome,[11],inactive
same,outcome,[12],inactive
same,AC50,[14],18.9 µM (active)
same,outcome,[15],inactive
same,AC50,[16],62 µM (active)
same,AC50,[17],100 µM (active)
same,outcome,[18],inactive
same,outcome,[19],inactive
CC(C)CCCCCCOC(=O)CCCCC(=O)OCCCCCCC(C)C,outcome,[1],inactive
same,outcome,[2],inactive
same,outcome,[3],inactive
same,outcome,[4],inactive
same,outcome,[5],inactive
same,outcome,[6],inactive
same,outcome,[7],inactive
same,outcome,[8],inactive
same,outcome,[9],inactive
same,outcome,[20],inactive
same,outcome,[11],inactive
same,outcome,[12],inactive
same,outcome,[14],inactive
same,AC50,[15],60.3 µM (active)
same,outcome,[16],inactive
same,outcome,[17],inactive
same,outcome,[18],inactive
same,outcome,[19],inactive
C#C[C@]1(O)CC[C@H]2[C@@H]3CCC4=CC(=O)CC[C@@H]4[C@H]3CC[C@@]21C,outcome,[1],inactive
same,outcome,[2],inactive
same,outcome,[3],inactive
same,outcome,[4],inactive
same,outcome,[5],inactive
same,outcome,[6],inactive
same,outcome,[7],inactive
same,outcome,[8],inactive
same,outcome,[9],inactive
same,outcome,[20],inactive
same,outcome,[11],inactive
same,outcome,[12],inactive
same,outcome,[13],inactive
same,AC50,[15],71.5 µM (active) and 50 µM (active)
same,outcome,[15],inactive
same,outcome,[16],inactive
same,outcome,[17],inactive
same,outcome,[18],inactive
same,outcome,[19],inactive
Cc1cc(C)c(O)c(C)c1,outcome,[1],inactive
same,outcome,[2],inactive
same,outcome,[3],inactive
same,outcome,[4],inactive
same,outcome,[5],inactive
same,outcome,[6],inactive
same,outcome,[7],inactive
same,outcome,[8],inactive
same,outcome,[9],inactive
same,outcome,[10],inactive
same,outcome,[11],inactive
same,outcome,[12],inactive
same,outcome,[14],inactive
same,outcome,[15],inactive
same,outcome,[16],inactive
same,outcome,[17],inactive
same,outcome,[18],inactive
same,AC50,[19],100 µM (active)
NC(=O)N(O)[C@@H]1C=C[C@H](Oc2cccc(Oc3ccc(F)cc3)c2)C1,AC50,[1],94.7 µM (active)
same,outcome,[2],inactive
same,outcome,[3],inactive
same,AC50,[4],85.4 µM (active)
same,outcome,[5],inactive
same,AC50,[6],103 µM (active)
same,outcome,[7],inactive
same,outcome,[8],inactive
same,outcome,[9],inactive
same,outcome,[10],inactive
same,AC50,[11],22.6 µM (active)
same,outcome,[12],inactive
same,outcome,[14],inactive
same,outcome,[15],inactive
same,outcome,[16],inactive
same,outcome,[17],inactive
same,outcome,[18],inactive
same,outcome,[19],inactive
